# Results: PubChem BioAssay (Tox21)
# A number with no mark means an inactive call. Inconclusive results are not listed. Where a call stands in place of a potency, no number is given. Active and inactive are the calls of the source. Unless noted, calls follow the shape of the full dose curve.
# Key:
# [1] = qHTS assay to identify small molecule antagonists of the sonic hedgehog signaling (Shh) pathway (AID 1259369); also: nearly all actives have a fitted effect of over 45% in size; also: potency is read from the fitted curve at half-maximal effect
# Summary of the method: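 Read-out is luminescence from a firefly luciferase gene controlled by the Gli1 response element, in 3T3Gli1-Luc cells pre-incubated 4hr then exposed to compounds and conditioned medium for 24hr.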
# [2] = target: Estrogen receptor beta (Homo sapiens) (UniProt Q92731); experiment: qHTS assay to identify small molecule agonists of the estrogen receptor beta (ER-beta) signaling pathway (AID 1259377; active = well fitted activation curve with a large enough effect in the signal ratio in the repeat runs, not every such curve was filed as active; the % refers to the signal ratio)
# Summary of the method: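 Agonist mode cell assay in GripTite HEK293T cells expressing an ER-beta fusion that drives beta-lactamase from an Upstream Activator Sequence; 16 hr compound exposure at 37C, then 2 h LiveBLAzer B/G FRET substrate at room temperature, fluorescence read-out.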
# [3] = target: Estrogen receptor beta (Homo sapiens) (UniProt Q92731); experiment: qHTS assay to identify small molecule antagonists of the estrogen receptor beta (ER-beta) signaling pathway (AID 1259378; active = well fitted inhibition curve with a large enough effect in the signal ratio in the repeat runs, not every such curve was filed as active; the % refers to the signal ratio)
# Summary of the method: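 Antagonist mode: compounds added to beta-lactamase reporter HEK293T ER-beta-UAS cells stimulated with E2 (1nM final), 16 hr at 37C. LiveBLAzer B/G FRET substrate, 2 hours room temperature, fluorescence read-out.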
# [4] = qHTS assay to identify small molecule antagonists of the estrogen receptor beta (ER-beta) signaling pathway - cell viability counter screen (AID 1259382; active = well fitted curve in the direction sought with a large enough effect in the repeat runs; an effect the other way counts as inactive or inconclusive;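 also: HEK293T cells carrying ER-beta-UAS-bla reporter stimulated with estradiol; series mostly up to about 92 µM; nearly all actives have a fitted effect of over 55% in size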)
# Summary of the method: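 CellTiter-Glo ATP luminescence measured after the LiveBLAzer read in the same wells; ER-beta-UAS-bla HEK293T cells, 16 hr compound treatment with 1nM 17-beta-estradiol agonist at 37C, 5% CO2.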
# [5] = target: Estrogen receptor (Homo sapiens) (UniProt P03372); experiment: qHTS assay to identify small molecule agonists of the estrogen receptor alpha (ER-alpha) signaling pathway in the presence of an antagonist (AID 1259383); also: top concentration of the series differs between compounds; nearly all actives have a fitted effect of over 15% in size
# Summary of the method: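 Luminescent ERE-luciferase reporter, VM7Luc4E2 cells (endogenous ER-alpha); 10.0nM ICI-182,780 final; 15-point compound titration; 22hr at 37C; ONE-Glo, 30min RT.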
# [6] = qHTS assay to identify small molecule agonists or antagonists of the thyroid stimulating hormone receptor (TSHR) signaling pathway - wild type cell line counter screen (AID 1259384)
# Summary of the method: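 Counter screen in untransfected Hek293: compounds (15-point titration, triplicate) plus phosphodiesterase inhibitor Ro20-1724 added after 18 h plating; 30 min RT. Intracellular cAMP via competitive d2/cryptate immunoassay, 1 h incubation.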
# [7] = target: Thyrotropin receptor (Homo sapiens) (UniProt P16473); experiment: qHTS assay to identify small molecule antagonists of the thyroid stimulating hormone receptor (TSHR) signaling pathway (AID 1259385); also: nearly all actives have a fitted effect of over 20% in size
# Summary of the method: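 Antagonist mode: compound-treated TSHR-expressing HEK293 cells were stimulated with 1.5 ng/mL TSH (final) in presence of Ro20-1724 for 30 min at RT. HTRF cAMP detection after 1 h; each compound tested at 15 concentrations, triplicate.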
# [8] = target: Progesterone receptor (Homo sapiens) (UniProt P06401); experiment: qHTS assay to identify small molecule agonists of the progesterone receptor (PR) signaling pathway (AID 1346784); also: nearly all actives have a fitted effect of over 30% in size
# Summary of the method: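 Cells (PR-UAS-bla HEK 293T, GripTite) were plated in assay medium containing 2% charcoal-stripped FBS and incubated 6 hr. Test compounds in DMSO were added for 16 hr at 37C. FRET substrate was then loaded for 2 hr at room temperature before fluorescence reading.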
# [9] = qHTS assay to identify small molecule antagonists of the TGF-beta/Smad signaling pathway - cell viability counter screen (AID 1346824; active = well fitted curve in the direction sought with a large enough effect in the repeat runs; an effect the other way counts as inactive or inconclusive; also: nearly all actives have a fitted effect of over 50% in size)
# Summary of the method: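 Cytotoxicity counter-screen run in the same wells as the beta-lactamase Smad reporter read: CellTiter-Glo luminescence after 30 min at room temperature. HEK 293T SBE-bla cells had 5 hr compound exposure at 37 C with TGF-beta1 (0.25 ng/mL stock).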
# [10] = qHTS assay to identify small molecule agonists of the TGF-beta/Smad signaling pathway - cell viability counter screen (AID 1346829; active = well fitted curve in the direction sought with a large enough effect in the repeat runs; an effect the other way counts as inactive or inconclusive; also: top concentration of the series differs between compounds; nearly all actives have a fitted effect of over 45% in size)
# Summary of the method: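 Cytotoxicity counter screen: CellTiter-Glo luminescence (30 min, room temperature) measured in the SBE-bla HEK 293T reporter wells after 5 hr compound treatment at 37 C and the 2 hr substrate step.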
# [11] = qHTS assay to identify small molecule agonists of the TGF-beta/Smad signaling pathway (AID 1346859; active = well fitted activation curve with a large enough effect in the signal ratio in the repeat runs, not every such curve was filed as active; the % refers to the signal ratio; also: series mostly up to about 77 µM)
# Summary of the method: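 Reporter line: HEK 293T with stably integrated SBE-controlled beta-lactamase. Compound exposure lasts 5 hr at 37 C and 5% CO2; substrate loading follows for 2 hr at room temperature, with emission read at 460 and 530 nm.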
# [12] = target: Thyrotropin-releasing hormone receptor (Homo sapiens) (UniProt P34981); experiment: qHTS assay to identify small molecule antagonists of the thyrotropin-releasing hormone receptor (TRHR) signaling pathway (AID 1346877; active = well fitted inhibition curve with a large enough effect in the repeat runs, not every such curve was filed as active; also: series mostly up to about 51 µM)
# Summary of the method: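 Calcium signal in dye-loaded TRHR/HEK293 cells; compounds added 5 min before TRH (1 nM final); fluorescence monitored 3 min at 1 s steps.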
# [13] = target: Thyrotropin-releasing hormone receptor (Homo sapiens) (UniProt P34981); experiment: qHTS assay to identify small molecule agonists of the thyrotropin-releasing hormone receptor (TRHR) signaling pathway (AID 1346891);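 also: HEK293 cells expressing TRHR with calcium dye readout; series mostly up to about 58 µM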
# Summary of the method: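 Cells: TRHR-Hek293, seeded and incubated 18 h. Dye loading: 2 h at 37 °C. Compound added from DMSO stock by pin tool. Read-out: kinetic calcium fluorescence over 3 min.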
# [14] = qHTS assay to identify small molecule agonists of the androgen receptor (AR) signaling pathway in the presence of an antagonist - cell viability counter screen (AID 1259379; active = well fitted curve in the direction sought with a large enough effect in the repeat runs; an effect the other way counts as inactive or inconclusive;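 also: MDA-kb2 human breast cancer cells carrying an MMTV luciferase reporter; series mostly up to about 92 µM; nearly all actives have a fitted effect of over 25% in size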)
# Summary of the method: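 Each compound was tested at 15 concentrations on MDA-kb2 cells in the presence of 3.0uM nilutamide. Viability was measured by CellTiter-Fluor fluorescence after a 16 hr incubation at 37C in a CO2-free atmosphere.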
# [15] = target: Progesterone receptor (Homo sapiens) (UniProt P06401); experiment: qHTS assay to identify small molecule antagonists of the progesterone receptor (PR) signaling pathway (AID 1346795; active = well fitted inhibition curve with a large enough effect in the signal ratio in the repeat runs, not every such curve was filed as active; the % refers to the signal ratio)
# Summary of the method: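 Antagonist mode: compounds tested against 1 nM (final) promegestone stimulation in HEK293T cells expressing PR-UAS-bla reporter, 16 hr at 37C, 5% CO2; beta-lactamase activity detected via B/G FRET substrate after 2 hr at room temperature.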
# [16] = qHTS assay to identify small molecule antagonists of the progesterone receptor (PR) signaling pathway - cell viability counter screen (AID 1346798; active = well fitted curve in the direction sought with a large enough effect in the repeat runs; an effect the other way counts as inactive or inconclusive; also: series mostly up to about 92 µM; nearly all actives have a fitted effect of over 50% in size)
# Summary of the method: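 Counter screen for cytotoxicity: viability of PR-UAS-bla HEK293T cells was measured with CellTiter-Glo luminescence following 16 hr compound exposure in the presence of R5020.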
# [17] = qHTS assay to identify small molecule agonists of the estrogen receptor beta (ER-beta) signaling pathway - cell viability counter screen (AID 1259380; active = well fitted curve in the direction sought with a large enough effect in the repeat runs; an effect the other way counts as inactive or inconclusive; also: nearly all actives have a fitted effect of over 30% in size)
# Summary of the method: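 Compounds dissolved in DMSO were pin-transferred onto ER-beta-UAS-bla HEK293T cells that had settled 6 hr, and exposure ran 16 hr at 37C. Following the reporter read, CellTiter-Glo luminescence after 30 min at room temperature indicated cytotoxicity.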
# [18] = target: Androgen receptor (Homo sapiens) (UniProt P10275); experiment: qHTS assay to identify small molecule agonists of the androgen receptor (AR) signaling pathway in the presence of an antagonist (AID 1259381); also: nearly all actives have a fitted effect of over 15% in size
# Summary of the method: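 Plated MDA-kb2 cells (3,000/well) were pre-incubated 5hr, given nilutamide (3.0uM final) or buffer, then dosed with compounds in DMSO at 15 concentrations. Luciferase activity was quantified by luminescence after 16hr at 37C.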
# [19] = qHTS assay to identify small molecule agonists of the progesterone receptor (PR) signaling pathway - cell viability counter screen (AID 1346799); also: nearly all actives have a fitted effect of over 45% in size
# Summary of the method: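 Cells (PR-UAS-bla HEK293T) are plated at 3,000/well in 2% charcoal-stripped FBS medium, rested 6 hr, dosed and incubated 16 hr at 37C. CellTiter-Glo is then added and luminescence measured after 30 min at room temperature.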
# Sequence of Progesterone receptor (Homo sapiens) (P06401 whole entry, looked up): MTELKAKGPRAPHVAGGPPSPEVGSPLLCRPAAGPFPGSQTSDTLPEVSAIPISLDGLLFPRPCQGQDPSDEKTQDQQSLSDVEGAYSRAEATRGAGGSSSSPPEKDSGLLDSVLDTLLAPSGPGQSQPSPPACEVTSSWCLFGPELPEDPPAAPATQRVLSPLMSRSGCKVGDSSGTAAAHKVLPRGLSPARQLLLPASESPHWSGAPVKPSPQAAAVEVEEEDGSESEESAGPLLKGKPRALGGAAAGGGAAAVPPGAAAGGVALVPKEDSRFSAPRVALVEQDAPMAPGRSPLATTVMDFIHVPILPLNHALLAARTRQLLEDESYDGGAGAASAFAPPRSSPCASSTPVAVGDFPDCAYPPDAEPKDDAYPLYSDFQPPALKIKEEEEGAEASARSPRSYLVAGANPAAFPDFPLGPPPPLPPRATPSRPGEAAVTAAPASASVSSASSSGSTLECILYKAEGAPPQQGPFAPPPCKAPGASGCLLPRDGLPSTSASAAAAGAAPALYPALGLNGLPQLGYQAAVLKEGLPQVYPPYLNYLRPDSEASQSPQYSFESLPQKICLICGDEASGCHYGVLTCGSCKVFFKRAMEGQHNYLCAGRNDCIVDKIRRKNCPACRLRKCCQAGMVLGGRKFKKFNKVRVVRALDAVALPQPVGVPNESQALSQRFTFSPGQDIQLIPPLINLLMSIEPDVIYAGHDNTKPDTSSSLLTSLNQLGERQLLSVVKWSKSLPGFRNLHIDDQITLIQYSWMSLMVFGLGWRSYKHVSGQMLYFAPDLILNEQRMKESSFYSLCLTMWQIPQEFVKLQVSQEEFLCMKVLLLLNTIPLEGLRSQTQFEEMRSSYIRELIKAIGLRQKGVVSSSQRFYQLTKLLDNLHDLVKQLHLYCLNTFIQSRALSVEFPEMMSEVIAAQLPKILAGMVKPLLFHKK
# Sequence of Thyrotropin-releasing hormone receptor (Homo sapiens) (P34981 whole entry, looked up): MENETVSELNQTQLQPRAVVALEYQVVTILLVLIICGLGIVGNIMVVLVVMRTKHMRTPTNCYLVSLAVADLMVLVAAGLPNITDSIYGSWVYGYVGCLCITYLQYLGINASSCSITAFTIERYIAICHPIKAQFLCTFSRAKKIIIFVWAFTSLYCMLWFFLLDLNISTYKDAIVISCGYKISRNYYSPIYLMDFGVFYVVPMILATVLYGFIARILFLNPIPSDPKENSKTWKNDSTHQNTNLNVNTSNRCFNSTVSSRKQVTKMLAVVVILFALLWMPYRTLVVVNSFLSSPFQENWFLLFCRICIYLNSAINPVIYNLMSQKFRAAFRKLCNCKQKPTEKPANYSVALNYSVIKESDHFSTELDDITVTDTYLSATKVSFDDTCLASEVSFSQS
# Sequence of Estrogen receptor (Homo sapiens) (P03372 whole entry, looked up): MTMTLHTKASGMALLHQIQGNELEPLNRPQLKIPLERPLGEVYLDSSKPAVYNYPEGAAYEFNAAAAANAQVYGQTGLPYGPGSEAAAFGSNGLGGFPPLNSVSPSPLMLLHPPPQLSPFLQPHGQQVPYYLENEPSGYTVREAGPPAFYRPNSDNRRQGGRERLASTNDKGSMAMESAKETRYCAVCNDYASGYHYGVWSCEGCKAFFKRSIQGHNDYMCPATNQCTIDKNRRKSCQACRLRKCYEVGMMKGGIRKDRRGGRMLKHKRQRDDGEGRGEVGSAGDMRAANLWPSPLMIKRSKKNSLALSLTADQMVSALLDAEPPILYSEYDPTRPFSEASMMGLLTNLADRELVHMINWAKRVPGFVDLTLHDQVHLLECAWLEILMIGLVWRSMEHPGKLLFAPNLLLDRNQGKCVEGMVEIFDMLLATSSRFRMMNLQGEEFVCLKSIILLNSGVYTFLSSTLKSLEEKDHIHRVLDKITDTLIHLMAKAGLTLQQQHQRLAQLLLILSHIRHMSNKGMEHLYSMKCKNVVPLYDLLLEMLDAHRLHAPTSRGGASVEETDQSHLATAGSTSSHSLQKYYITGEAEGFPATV
# Sequence of Estrogen receptor beta (Homo sapiens) (Q92731 whole entry, looked up, the tested form may be a part): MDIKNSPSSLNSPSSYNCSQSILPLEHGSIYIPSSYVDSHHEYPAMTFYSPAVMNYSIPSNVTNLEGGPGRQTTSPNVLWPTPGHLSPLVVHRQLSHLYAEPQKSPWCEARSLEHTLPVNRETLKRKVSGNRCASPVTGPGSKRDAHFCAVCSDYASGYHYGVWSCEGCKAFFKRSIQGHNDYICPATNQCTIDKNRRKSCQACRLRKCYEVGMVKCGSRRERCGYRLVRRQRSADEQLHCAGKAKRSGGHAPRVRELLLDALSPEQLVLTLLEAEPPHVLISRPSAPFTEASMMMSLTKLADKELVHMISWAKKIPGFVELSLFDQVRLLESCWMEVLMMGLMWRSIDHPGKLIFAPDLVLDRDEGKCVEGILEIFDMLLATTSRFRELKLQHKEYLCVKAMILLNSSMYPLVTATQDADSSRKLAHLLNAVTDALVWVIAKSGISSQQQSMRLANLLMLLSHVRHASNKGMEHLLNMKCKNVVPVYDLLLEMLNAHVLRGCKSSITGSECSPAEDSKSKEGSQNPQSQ
# Sequence of Thyrotropin receptor (Homo sapiens) (P16473 whole entry, looked up): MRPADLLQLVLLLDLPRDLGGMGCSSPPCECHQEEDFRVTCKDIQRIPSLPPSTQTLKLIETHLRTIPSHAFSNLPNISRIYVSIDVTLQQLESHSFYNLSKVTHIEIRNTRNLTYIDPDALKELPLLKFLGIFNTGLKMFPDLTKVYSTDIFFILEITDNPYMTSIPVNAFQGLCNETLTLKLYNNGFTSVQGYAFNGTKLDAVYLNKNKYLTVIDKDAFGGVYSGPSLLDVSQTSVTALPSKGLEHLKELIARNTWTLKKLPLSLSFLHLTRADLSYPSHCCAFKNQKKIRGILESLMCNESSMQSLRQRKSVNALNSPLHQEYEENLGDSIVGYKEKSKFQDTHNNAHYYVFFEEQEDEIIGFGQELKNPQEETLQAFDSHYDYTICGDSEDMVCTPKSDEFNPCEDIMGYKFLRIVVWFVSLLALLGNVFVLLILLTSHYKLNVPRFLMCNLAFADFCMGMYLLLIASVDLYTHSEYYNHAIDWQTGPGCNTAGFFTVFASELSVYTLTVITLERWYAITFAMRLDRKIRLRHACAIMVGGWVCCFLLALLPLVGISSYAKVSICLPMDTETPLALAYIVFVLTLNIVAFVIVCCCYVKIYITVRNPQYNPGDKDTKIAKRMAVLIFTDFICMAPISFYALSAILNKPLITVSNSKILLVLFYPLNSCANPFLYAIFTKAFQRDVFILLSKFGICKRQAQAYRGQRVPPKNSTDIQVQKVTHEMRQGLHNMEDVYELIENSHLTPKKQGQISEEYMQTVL
# Sequence of Androgen receptor (Homo sapiens) (P10275 whole entry, looked up): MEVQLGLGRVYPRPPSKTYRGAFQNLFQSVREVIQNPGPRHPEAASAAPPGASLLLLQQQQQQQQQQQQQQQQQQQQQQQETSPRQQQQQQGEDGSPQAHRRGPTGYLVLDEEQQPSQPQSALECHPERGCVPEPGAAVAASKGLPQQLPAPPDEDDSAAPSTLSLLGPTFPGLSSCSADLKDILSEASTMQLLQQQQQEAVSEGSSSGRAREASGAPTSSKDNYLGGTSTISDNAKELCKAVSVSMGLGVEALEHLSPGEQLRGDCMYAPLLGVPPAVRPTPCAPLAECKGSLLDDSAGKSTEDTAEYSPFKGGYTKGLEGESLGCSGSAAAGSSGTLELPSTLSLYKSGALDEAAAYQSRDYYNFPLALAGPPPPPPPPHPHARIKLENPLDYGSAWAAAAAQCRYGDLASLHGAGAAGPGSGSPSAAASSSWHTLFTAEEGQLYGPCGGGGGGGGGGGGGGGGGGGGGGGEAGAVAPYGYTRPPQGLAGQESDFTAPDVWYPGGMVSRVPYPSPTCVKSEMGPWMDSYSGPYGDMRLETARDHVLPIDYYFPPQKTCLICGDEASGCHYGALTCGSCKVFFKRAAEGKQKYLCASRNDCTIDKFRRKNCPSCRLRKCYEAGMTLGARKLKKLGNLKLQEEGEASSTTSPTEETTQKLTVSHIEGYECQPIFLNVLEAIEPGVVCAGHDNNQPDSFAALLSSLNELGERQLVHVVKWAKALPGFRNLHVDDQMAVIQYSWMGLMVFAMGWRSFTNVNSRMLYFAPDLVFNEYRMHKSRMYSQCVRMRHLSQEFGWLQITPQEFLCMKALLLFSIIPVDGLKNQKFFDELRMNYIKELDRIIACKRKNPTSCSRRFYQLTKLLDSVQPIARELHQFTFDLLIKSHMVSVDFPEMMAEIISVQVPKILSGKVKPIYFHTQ
Structure (SMILES),Potency [1],outcome [2],Potency [3],outcome [4],Potency [5],outcome [6],Potency [7],Potency [8],outcome [9],outcome [10],outcome [11],outcome [12],Potency [13],Potency [14],Potency [15],Potency [16],Potency [17],Potency [18],Potency [19]
CC[C@H]1CC[C@H](NCc2cc3c(cc2OC)[C@H]2C[C@H]2C(=O)N3C)[C@H](c2ccccc2)N1,4.33 µM (active),inactive,inactive,inactive,inactive,inactive,inactive,inactive,inactive,inactive,inactive,inactive,inactive,,,,,,
NNS(=O)(=O)c1ccc(Oc2ccc(S(=O)(=O)NN)cc2)cc1,inactive,inactive,inactive,inactive,inactive,inactive,inactive,inactive,inactive,inactive,inactive,inactive,inactive,inactive,inactive,inactive,,,
OCCN(CCO)c1ccccc1,inactive,,inactive,inactive,inactive,,,inactive,inactive,inactive,inactive,inactive,inactive,inactive,inactive,inactive,inactive,inactive,inactive
